We go through 45 compounds from ChEMBL document CHEMBL3988442, “University of Dundee, Small-Polar-MMV Screening Library” (2021).

The whole screen tested about 69,000 compounds, of which about 950 (1.4%) showed an effect of 50% or more. This excerpt belongs to a sample that is enriched for strong results.

This assay has as its system Mycobacterium tuberculosis. Nature of the assay: Cornell M. t heat shock assay. Also: in the data most compounds retested in dose-response had high values. Type of assay: functional, organism-based. Details: dose or concentration left out as unconfirmed.
For the compound `Cc1cccc(C(=O)N2C[C@@H]3COC[C@@H](CC(=O)N4CCCC4)[C@@H]3C2)n1.O=C(O)C(F)(F)F`, the “Percent Effect” value is listed as -12.77%.

Take `Cl.O=C(CCC1CCCC1)N1CCCC(c2ncc3c(n2)CCNC3)C1` (stereo not given): the “Percent Effect” value is -5.492%. In the case of `O=C(NCc1ccco1)[C@H]1COC[C@H]2CN(Cc3ccccn3)C[C@H]21.O=C(O)C(F)(F)F.O=C(O)C(F)(F)F`, the “Percent Effect” value is -5.073%. In the case of `Cl.Fc1ccccc1CNc1ccnc(C2CCNCC2)c1`, the “Percent Effect” value was -7.114%. Turning to `CC(NCc1ccc(OCc2nccn2C)cc1)c1cccnc1` (stereo not given), the “Percent Effect” value is -26.18%. The figure for `O=C(NCC1CCOCC1)[C@H]1C[C@@H]2CCN(Cc3ccccc3)C[C@H]2O1.O=C(O)C(F)(F)F` is -21.55%; for `CN(C)C(=O)[C@H]1C[C@@H]2CCN(C3CCOCC3)C[C@@H]2O1.O=C(O)C(F)(F)F` it is 2.005%; for `Cc1nc(Nc2ccccn2)cc(C2CCCN2Cc2ncc[nH]2)n1` (stereo not given) it is 21.63%. The figure for `COc1cccc(CN2CCCCC2c2n[nH]cc2-c2cc(C)no2)c1.Cl` (stereo not given) is 13.26%; for `CCO[C@H]1CN(CC2CCOCC2)[C@@H]2CCCO[C@H]12.O=C(O)C(F)(F)F` it is 43.93%. The value for `Cc1ncc(CN(C)Cc2nc3cc(Cl)ccc3n2C)s1` was 61.31%. For the compound `C[C@H]1CN(C(=O)c2ccoc2)C[C@@]12CCN(CCN(C)C)C2=O.O=C(O)C(F)(F)F`, the “Percent Effect” value is listed as -17.94%. The figure for `COc1ccc(CNC(=O)Cn2ccc3sccc3c2=O)cc1` is -0.6252%; for `Cc1cc(C2CCCN(CC(=O)N3CCc4ccccc43)C2)n[nH]1` (stereo not given) it is -11.71%. On to `CCc1c(C)sc2ncnc(N3C[C@H](O)[C@@H](N4CCCC4)C3)c12`, for which the “Percent Effect” value was 59.45%.

Turning to `Cc1ccc(-c2nc(CN3CC(n4nc(C)cc4C)C3)no2)cc1`, the “Percent Effect” value was 24.47%. The figure for `CCn1ncc2c1C(COC)N(C(=O)c1cscn1)CC2.O=C(O)C(F)(F)F` (stereo not given) is -5.863%. On to `Cc1ccccc1-n1cc(-c2ccnc(N3CCCC(CN)C3)n2)cn1` (stereo not given), for which the “Percent Effect” value was 6.089%. The value for `CC(C)Nc1ncnc2c1CCN(C(=O)[C@H]1CCCO1)CC2` was -13.05%; that for `CCOc1ccc(Br)cc1-c1cc(N)[nH]n1.Cl` was 3.82%; that for `CN(C)c1cccc(CNC(=O)Nc2ccc3[nH]nnc3c2)n1` was -8.207%. The figure for `Cc1nc(CN2CCC3(CCCO3)CC2)c2ccccn12` is 77.67%. For `Cc1ccc(C(=O)N2CCC3(CCN3Cc3ccc(F)cc3)C2)cn1.O=C(O)C(F)(F)F` (stereo not given), the “Percent Effect” value was 99.27%. The figure for `CCCN1C[C@H]2CC[C@@H]1CN(Cc1ccc(-n3cccn3)cc1)C2` is 105.3%; for `O=C(O)C(F)(F)F.O=C(c1cccnc1)N1CCc2ncnc(C3CCOC3)c2CC1` (stereo not given) it is 8.544%; for `Cc1nc(C)n(CC2CCCN2Cc2cn3ccccc3n2)n1` (stereo not given) it is -6.655%. The value for `Cc1cnc(NS(=O)(=O)c2ccccc2)s1` was 4.612%. The value for `CCNC(=O)NC(=O)CNC(C)(C)c1ccc2c(c1)OCCO2` was 11.57%; that for `O=C(NCc1ccccn1)c1cncc(C2CCCN2)n1` (stereo not given) was 2.609%; that for `CCOCC(=O)Nc1nccn1Cc1ccccc1Cl` was 94.36%.

With `CC(C)c1nnc(N2C[C@@H]3CC[C@H](C2)N(Cc2ccccc2)C3)s1`, the “Percent Effect” value is recorded as 34.82%. With `CS(=O)(=O)N1CCC(Nc2ccc(C#N)c(C(F)(F)F)c2)CC1`, the “Percent Effect” value is recorded as -3.037%. The figure for `O=C(CN1CCCC(c2ccn[nH]2)C1)Nc1nc2c(s1)CCC2` (stereo not given) is 104%; for `O=C(NCc1csc(Br)c1)c1ccncc1` it is 14.96%; for `Cn1ncc2c1NC(=O)CC2c1cc(Cl)ccc1F` (stereo not given) it is -20.48%. For the compound `FC(F)(F)c1ccc(-c2noc3c2CN(CC2CCCO2)CC3)cc1` (stereo not given), the “Percent Effect” value stood at 46.47%. The value for `NC[C@H]1CC[C@H](C(NC(=O)C2CC2)c2ccccn2)CC1` (stereo not given in full) was -11.64%. The value for `Cn1cc(C(=O)NCc2cn3c(n2)CN(CC2CCOC2)CC3)cn1.O=C(O)C(F)(F)F.O=C(O)C(F)(F)F` (stereo not given) was -28.66%; that for `CN(CC1CCCO1)c1nc(-c2cccnc2)nc2c1CCNCC2` (stereo not given) was -30.46%; that for `Cc1ccc(-c2nc(CNC(C)CCO)[nH]c2-c2ccccn2)cc1` (stereo not given) was 77%.

Regarding `COc1cccc(CNC2CCc3ccc(C)cc32)n1` (stereo not given), the “Percent Effect” value is given as 6.41%. The figure for `CCc1nnc(CN(C)c2cc(C)nc3c(C)c(C)nn23)o1` is -40%. The figure for `Cc1cccc(CN2C(=O)C[C@H]3[C@@H]2CCN3Cc2ccco2)n1.O=C(O)C(F)(F)F.O=C(O)C(F)(F)F` is -4.137%; for `O=C(c1ccco1)N1C(CO)[C@]2(O)CC[C@H]1CC2` (stereo not given in full) it is 34.52%; for `CN(Cc1ccsc1)c1nc(-c2ccccn2)nc2c1CCNCC2` it is 90.45%.
